This test has as its system VDR:RXRa (NR concentration 270 nM, RXRa partner concentration 90 nM). Briefly: PBM binding z-score (relative to random genomic background probes); higher = stronger binding; sequences stand for … in GC…GCGATTGACAGCGTAGAATGAAGG
The protocol: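 Protein-binding microarray (Agilent 4x180K custom design, double-stranded 60-nt probes: 5' GC cap, 34-nt variable region, 24-nt constant primer region; full probe sequence given). Purified or IVT nuclear receptor:RXRα heterodimers (3:1 NR:RXRα, mostly 270:90 nM) or homodimers were incubated for 1 h in PBS with 2% milk and no ligand, then detected with Alexa488 antibodies. Fluorescence from o1-orientation probes (~5 replicates averaged) was converted to z-scores against 500 random hg19 background probes. Variable regions are seed direct-repeat (DR0–DR5) sites, all their single-nucleotide variants and half-site ablations.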
Take GCTTACCGGTCAAAGGTTATAGCATGAATAGAAT: the PBM binding z-score was 2.81.
Next, ATCGAAAGGTTGAAGGTGAGTATACCCACCCGAA: 0.806.
Next, AGTCAAAGTTCAGGACGAGGTAACATAAAGCACG: 3.13; TCGAGTAGGTTACCAATGGGGCATCCAGCTTTCT: -0.0688.
Next, ATATGTAGTTTAAGGGTCATTCAGGTTGGTTCGC: 5.34; TCATCTAGGTAAACAGGTGAAAGTCCGTAAGTTA: 0.914; GCATATAGGTACTACAAGGTGAAAGTCCGATTGT: 0.143.
In turn, GATACAGGGTCAGCTAGAGGCCAGAGGATGGAAA returned a PBM binding z-score of 3.12.
Sequence CCTACTGGTCCATTCAGAGGTCATTGATCATATG displayed a PBM binding z-score of 4.24.
Sequence ACTAGCAGGCCAAGGGTCACACAAGATTAGTCCG had a PBM binding z-score of 3.53.
With CATACAGGGTCAGCTAGGCCAGAATAGGGACGGC, the PBM binding z-score was found to be 3.8.
Next, ACTTACGAGTCAACGAGGTTATAGCACGCGTATA: 4.89; ATCTCTAGGTAACCAGTTCAGTGAAAGAGAGGAC: 1.16; TCTTGTAGATCAACAGGAGGGTAAGAAAGATCGA: 0.029.
Sequence CATACAGGGTCAGCTTGGCCAGAGTAGGGACGGC yielded a PBM binding z-score of 2.81.
The figure for GCTAGCAGGCCATTTGTGTCACTCAATGACGGGC is -0.481; for CTCGAAAGGTCGGTTTAGGTGAGTATACGGATAA it is 1.28; for CCTATTAGTTGACCATAAGGGCAACCCAAGCTCG it is 0.972.
For the sequence AATACAGGGTCACTAGGCAAGAGTAGGTACGAAT, the PBM binding z-score is 3.97.
Regarding TCTTGTAGATCATGCAGGTTAAGAAAGCCTGAGT, the PBM binding z-score was 0.976.
Next, CCTACTGGGCCAAGGTCATTAATCAGTCAAAGCA: 2.84.
Next, CGAACGAGGGCATGAGTTGATAGCTAATGCCGAT: 1.37; ATCTCTAGGTAACAAGTTCAATGAAAGAGAGGAC: 2.67; AGTCAAAGTTCAGGCCGAGGTAACGTAAAGCACG: 3.01.
The figure for ATATGTAGGTTACATCCGCGTCATTCAGGCTATG is 0.515; for ACAGACAGGTGATGAAGGTAACCCAGGCTATCAT it is -0.00497.
The sequence ACTATTAGTTGAATTAGGGCAACCGATACGACGC yielded a PBM binding z-score of 0.274.
Next, TGTCAAAGTTCAAAGGTAACCTAAGTATCCACAC: 5.12; CGAACTAGGTCATCCAGGACAGTTAATACATTGA: 4.42.
In turn, CCAGGCAGGTGAAAGGTAACTCAGTCTGGTACGC displayed a PBM binding z-score of 0.277.
The figure for GCTGGTTGGTCAGTAAAAGGTCACACACCGGTCG is 4.02; for TTACCAAGGTGAGCTGAGGTAGTTGATCCAACTC it is -0.45.
Next, CTCGAAAGGTCGTGCTCAGGTGAGGATACCAAAC: 3.3; CCGGCTGGGGCAAGGTTACCATAACGCACAGCCA: -0.269; AGAACGAGGTTACCAAAGATCAGGGAAACGCTTG: 1.32.
Take TCTATTAGTTGATTCGGGCAACCGAAACAGCGGA: the PBM binding z-score was found to be 0.506.
CAAACTAGGTCACCGGAATGTCAAAGTCCGCATG: the PBM binding z-score is 3.06.
Next, ATCTCTGGGTAAAAGTTCAGTGAATCCCGAGGAT: 1.25; ATATGTAGGTTACATCCGGGTCATTCACGCTATG: 4.35.
ATCTCTAGGTAACCAATTTCAGTGAATGCCGAAC showed a PBM binding z-score of 0.336.

(Values after the supplement of paper PMC6555819.)
